# Test results published in the supplement of paper PMC12282887.
# ± gives the standard deviation of the averaged measurements.
# Tested on: E. coli BW25113 marRABp lux reporter
# Test: promoter activity interaction Z-score (Lux/OD deviation from empty-vector control); higher = stronger promoter induction by the compound
# Experimental: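 E. coli BW25113 (wild type or ΔmarA/ΔsoxS/Δrob) carrying pTU175 luxCDABE promoter reporters was grown in LB in 384-well plates at 37°C with each of 94 compounds at 4 two-fold concentrations, in biological duplicates. Luminescence and OD600 were read every 30 min for 12 h and integrated as AUC over 8 h (0-8 h WT, 1-9 h mutants). Lux AUC was divided by OD AUC; the interaction score is the residual of a Huber robust fit of each promoter against the empty-vector control, then Z-transformed per promoter.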
SMILES,"promoter activity interaction Z-score (21 µg/ml, genetic background: wild type)","promoter activity interaction Z-score (21 µg/ml, genetic background: ΔmarA)","promoter activity interaction Z-score (21 µg/ml, genetic background: Δrob)","promoter activity interaction Z-score (21 µg/ml, genetic background: ΔsoxS)","promoter activity interaction Z-score (42 µg/ml, genetic background: wild type)","promoter activity interaction Z-score (42 µg/ml, genetic background: ΔmarA)","promoter activity interaction Z-score (42 µg/ml, genetic background: Δrob)","promoter activity interaction Z-score (42 µg/ml, genetic background: ΔsoxS)","promoter activity interaction Z-score (84.1 µg/ml, genetic background: wild type)","promoter activity interaction Z-score (84.1 µg/ml, genetic background: ΔmarA)","promoter activity interaction Z-score (84.1 µg/ml, genetic background: Δrob)","promoter activity interaction Z-score (84.1 µg/ml, genetic background: ΔsoxS)","promoter activity interaction Z-score (168.2 µg/ml, genetic background: wild type)","promoter activity interaction Z-score (168.2 µg/ml, genetic background: ΔmarA)","promoter activity interaction Z-score (168.2 µg/ml, genetic background: Δrob)","promoter activity interaction Z-score (168.2 µg/ml, genetic background: ΔsoxS)","promoter activity interaction Z-score (40.6 µg/ml, genetic background: wild type)","promoter activity interaction Z-score (40.6 µg/ml, genetic background: ΔmarA)","promoter activity interaction Z-score (40.6 µg/ml, genetic background: Δrob)","promoter activity interaction Z-score (40.6 µg/ml, genetic background: ΔsoxS)","promoter activity interaction Z-score (81.1 µg/ml, genetic background: wild type)","promoter activity interaction Z-score (81.1 µg/ml, genetic background: ΔmarA)","promoter activity interaction Z-score (81.1 µg/ml, genetic background: Δrob)","promoter activity interaction Z-score (81.1 µg/ml, genetic background: ΔsoxS)","promoter activity interaction Z-score (162.2 µg/ml, genetic background: wild type)","promoter activity interaction Z-score (162.2 µg/ml, genetic background: ΔmarA)","promoter activity interaction Z-score (162.2 µg/ml, genetic background: Δrob)","promoter activity interaction Z-score (162.2 µg/ml, genetic background: ΔsoxS)","promoter activity interaction Z-score (324.4 µg/ml, genetic background: wild type)","promoter activity interaction Z-score (324.4 µg/ml, genetic background: ΔmarA)","promoter activity interaction Z-score (324.4 µg/ml, genetic background: Δrob)","promoter activity interaction Z-score (324.4 µg/ml, genetic background: ΔsoxS)"
COc1ccc2cc3[n+](cc2c1OC)CCc1cc2c(cc1-3)OCO2 [Berberine],-0.142 ± 0.16,-0.0869 ± 0.24,-0.003 ± 0.15,0.0721 ± 0.0037,-0.183 ± 0.049,-0.0953 ± 0.12,-0.278 ± 0.1,-0.0367 ± 0.026,-0.286 ± 0.35,0.056 ± 0.18,-0.324 ± 0.01,-0.135 ± 0.015,-0.373 ± 0.17,-0.165 ± 0.027,-0.287 ± 0.045,-0.015 ± 0.094,,,,,,,,,,,,,,,,
C=C[C@H]1CN2CC[C@H]1C[C@H]2[C@H](O)c1ccnc2ccc(OC)cc12 [Quinine],,,,,,,,,,,,,,,,,0.0904 ± 0.38,-0.307 ± 0.24,-0.00554 ± 0.082,-0.106 ± 0.073,-0.119 ± 0.029,0.197 ± 0.19,-0.0844 ± 0.1,0.0817 ± 0.18,-0.16 ± 0.05,0.254 ± 0.062,-0.151 ± 0.3,-0.0309 ± 0.098,1.1 ± 0.12,1.18 ± 0.12,-0.164 ± 0.17,0.579 ± 0.51
